# Source: the supplement of paper PMC8728848
# This is one part of a sample in which the strongest signals are shown more often than they occur.
# B1: IDGF2 (Drosophila melanogaster), Q9V3D4 (protein)
# chain: MKAWIWFTFVACLFAASTEAASNLVCYYDSSSYTREGLGKLLNPDLEIALQFCSHLVYGYAGLRGENLQAYSMNENLDIYKHQFSEVTSLKRKYPHLKVLLSVGGDHDIDPDHPNKYIDLLEGEKVRQIGFIRSAYDLVKTYGFDGLDLAYQFPKNKPRKVHGDLGLAWKSIKKLFTGDFIVDPHAALHKEQFTALVRDVKDSLRADGFLLSLTVLPNVNSTWYFDIPALNGLVDFVNLATFDFLTPARNPEEADYSAPIYHPDGSKDRLAHLNADFQVEYWLSQGFPSNKINLGVATYGNAWKLTKDSGLEGVPVVPETSGPAPEGFQSQKPGLLSYAEICGKLSNPQNQFLKGNESPLRRVSDPTKRFGGIAYRPVDGQITEGIWVSYDDPDSASNKAAYARVKNLGGVALFDLSYDDFRGQCSGDKYPILRAIKYRLHHHHHH
# Tests used:
# Test in all cases: glycan array binding signal (z-score within array); higher = stronger binding
# Conditions in all cases: glycan notation: IUPAC condensed, linker removed
# [1] = target: Fuc(a1-2)Gal(b1-3)[Fuc(a1-4)]GlcNAc
# How it was run: (§1)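 Negative Z-scores can be read as non-binding. The Z-score is calculated within each array and then averaged across arrays of one protein sequence at different concentrations or buffers and across linkers. Arrays, 3228 in all, were curated from the Consortium for Functional Glycomics database and kept only where the protein sequence was available.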
# [2] = target: Fuc(a1-2)Gal(b1-4)GlcNAc(b1-3)Gal(b1-4)GlcNAc
# How it was run: as §1
# [3] = target: Fuc(a1-2)Gal6S(b1-4)GlcNAc
# How it was run: as §1
# [4] = target: Fuc(a1-2)[Gal(a1-3)]Gal(b1-3)GlcNAc
# How it was run: as §1
# [5] = target: Fuc(a1-2)[Gal(a1-3)]Gal(b1-4)Glc
# How it was run: as §1
# [6] = target: Fuc(a1-2)[Gal(a1-3)]Gal(b1-4)GlcNAc
# How it was run: as §1
# [7] = target: Fuc(a1-3)[Gal(b1-4)]Glc6S
# How it was run: as §1
# [8] = target: Fuc(a1-3)[Gal(b1-4)]GlcNAc(b1-3)Gal(b1-3)[Fuc(a1-4)]GlcNAc
# How it was run: as §1
# [9] = target: Fuc(a1-3)[Gal(b1-4)]GlcNAc(b1-4)Gal(b1-4)[Fuc(a1-3)]GlcNAc(b1-4)Gal(b1-4)[Fuc(a1-3)]GlcNAc
# How it was run: as §1
# [10] = target: Gal(a1-3)Gal(b1-4)[Fuc(a1-3)]GalNAc
# How it was run: as §1
# [11] = target: Gal(a1-3)[Gal(a1-4)]Gal(b1-4)GlcNAc
# How it was run: as §1
# Gal(a1-4)Gal(b1-4)Gal = target: Gal(a1-4)Gal(b1-4)Gal
# How it was run: as §1
# Gal(a1-4)Gal(b1-4)GalNAc = target: Gal(a1-4)Gal(b1-4)GalNAc
# How it was run: as §1
# Gal(b1-3)Gal = target: Gal(b1-3)Gal
# How it was run: as §1
# [12] = target: Gal(b1-3)[Fuc(a1-4)]GlcNAc(b1-3)Gal(b1-4)GlcNAc
# How it was run: as §1
# [13] = target: Gal(b1-4)GlcNAc(b1-3)Gal(b1-4)GlcNAc
# How it was run: as §1
# [14] = target: Gal3S(b1-3)[Fuc(a1-4)]GlcNAc
# How it was run: as §1
# GalNAc(a1-3)GalNAc = target: GalNAc(a1-3)GalNAc
# How it was run: as §1
# [15] = target: GlcNAc(b1-2)Man(a1-3)[GlcNAc(b1-2)Man(a1-6)]Man(b1-4)GlcNAc(b1-4)GlcNAc
# How it was run: as §1
# GlcNAc(b1-3)Gal = target: GlcNAc(b1-3)Gal
# How it was run: as §1
# GlcNAc(b1-3)GalNAc = target: GlcNAc(b1-3)GalNAc
# How it was run: as §1
# GlcNAc(b1-6)GalNAc = target: GlcNAc(b1-6)GalNAc
# How it was run: as §1
# Man(a1-2)Man(a1-3)Man = target: Man(a1-2)Man(a1-3)Man
# How it was run: as §1
# [16] = target: Neu5Ac(a2-3)Gal(b1-4)GlcNAc(b1-3)Gal(b1-4)GlcNAc
# How it was run: as §1
# [17] = target: Neu5Ac(a2-3)Gal(b1-4)[Fuc(a1-3)]GlcNAc(b1-3)Gal
# How it was run: as §1
# [18] = target: Neu5Ac(a2-3)Gal(b1-4)[Fuc(a1-3)]GlcNAc(b1-3)Gal(b1-4)GlcNAc
# How it was run: as §1
# [19] = target: Neu5Ac(a2-3)Gal6S(b1-4)GlcNAc
# How it was run: as §1
# [20] = target: Neu5Ac(a2-8)Neu5Ac(a2-3)[GalNAc(b1-4)]Gal(b1-4)Glc
# How it was run: as §1
# [21] = target: Neu5Gc(a2-6)Gal(b1-4)GlcNAc
# How it was run: as §1
binder,measurement,setting,value
B1,glycan array binding signal (z-score),[1],-0.463
same,glycan array binding signal (z-score),[2],-0.26
same,glycan array binding signal (z-score),[3],-0.274
same,glycan array binding signal (z-score),[4],8.27
same,glycan array binding signal (z-score),[5],6.99
same,glycan array binding signal (z-score),[6],7.65
same,glycan array binding signal (z-score),[7],0.706
same,glycan array binding signal (z-score),[8],0.936
same,glycan array binding signal (z-score),[9],-0.319
same,glycan array binding signal (z-score),[10],-0.365
same,glycan array binding signal (z-score),[11],-0.273
same,glycan array binding signal (z-score),Gal(a1-4)Gal(b1-4)Gal,-0.196
same,glycan array binding signal (z-score),Gal(a1-4)Gal(b1-4)GalNAc,-0.481
same,glycan array binding signal (z-score),Gal(b1-3)Gal,0.071
same,glycan array binding signal (z-score),[12],0.056
same,glycan array binding signal (z-score),[13],-0.325
same,glycan array binding signal (z-score),[14],0.072
same,glycan array binding signal (z-score),GalNAc(a1-3)GalNAc,-0.398
same,glycan array binding signal (z-score),[15],-0.223
same,glycan array binding signal (z-score),GlcNAc(b1-3)Gal,0.066
same,glycan array binding signal (z-score),GlcNAc(b1-3)GalNAc,0.032
same,glycan array binding signal (z-score),GlcNAc(b1-6)GalNAc,-0.197
same,glycan array binding signal (z-score),Man(a1-2)Man(a1-3)Man,-0.128
same,glycan array binding signal (z-score),[16],-0.3
same,glycan array binding signal (z-score),[17],0.239
same,glycan array binding signal (z-score),[18],0.148
same,glycan array binding signal (z-score),[19],-0.073
same,glycan array binding signal (z-score),[20],-0.271
same,glycan array binding signal (z-score),[21],0.622
